Measurements published in PubChem BioAssay AID485270 (The Scripps Research Institute Molecular Screening Center, 2010).
Among all 330,000 compounds or so, about 5,800 (1.8%) were called active. This is one part of a sample in which actives are shown more often than they occur. No stated cut-off is given here; in the data, active means inhibition mostly above about 38% (no sharp cut-off); inactive means mostly below about 40%.

biological target: Orexin/Hypocretin receptor type 1 (Homo sapiens) (UniProt O43613); assay: antagonists of human orexin 1 receptor (OX1R) (AID 485270); settings: OX1R-expressing cells, FRET antagonist read-out; at 6.6 µM; stronger effect = higher value;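 further: 0% = agonist challenge alone and 100% = reference antagonist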
Sequence (O43613 whole entry, looked up): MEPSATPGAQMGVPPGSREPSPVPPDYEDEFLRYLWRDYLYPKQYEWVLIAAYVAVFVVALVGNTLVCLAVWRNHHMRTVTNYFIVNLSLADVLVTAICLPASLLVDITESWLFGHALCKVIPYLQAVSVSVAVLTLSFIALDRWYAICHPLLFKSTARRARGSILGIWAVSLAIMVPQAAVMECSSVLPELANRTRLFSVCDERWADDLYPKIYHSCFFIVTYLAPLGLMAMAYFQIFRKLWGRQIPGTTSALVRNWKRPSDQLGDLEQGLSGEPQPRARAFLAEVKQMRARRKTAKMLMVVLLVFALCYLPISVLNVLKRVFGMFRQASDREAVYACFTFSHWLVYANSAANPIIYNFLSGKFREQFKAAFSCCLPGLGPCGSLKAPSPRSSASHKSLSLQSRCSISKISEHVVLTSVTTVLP

Q: For `NC(=O)Nc1ccc(C(=O)OCC(=O)NC2CCCc3ccccc32)cc1` (stereo not drawn), which inhibition is on record?
A: 19.8% (inactive)

Q: Which inhibition does the source give for `COc1ccccc1CCNC(=O)C(=O)NCCC1CCCCN1S(=O)(=O)c1cccs1` (stereo not drawn) here?
A: 57.5% (active)

Q: How did the inhibition turn out when `CCN(C[C@H]1N[C@@](CC)(C(=O)OC)[C@H]2C(=O)N(C)C(=O)[C@@H]12)C(=O)Nc1ccc(F)cc1` was run?
A: -4.34% (inactive)

Q: How did the inhibition turn out when `C=CC[C@@H](CC(=O)N[C@H](CO)Cc1ccccc1)C(=O)N[C@H](C)COC(=O)[C@@H](CC=C)Cc1ccc(F)cc1` was run?
A: 20.2% (inactive)

Q: For `CC(=O)Nc1ccc(Nc2c([N+](=O)[O-])cc(S(C)(=O)=O)cc2[N+](=O)[O-])cc1`, which inhibition is on record?
A: 98% (active)

Q: For `Cc1ccc(C)c(N2CCN(C(=O)CCc3nc(-c4cccc(C(F)(F)F)c4)no3)CC2)c1`, which inhibition is on record?
A: 5.16% (inactive)

Q: Which inhibition does the source give for `CCOc1cc(/C=C(\C#N)c2nc(-c3cccs3)c(NC(C)=O)s2)ccc1O` here?
A: 65.7% (active)

Q: With `Cc1cc(NC(=O)COC(=O)/C=C/c2ccc(C)o2)no1` as the compound, how does the inhibition read?
A: 1.38% (inactive)

Q: For `CC1CCN(c2ccc([N+](=O)[O-])cc2C(N)=O)CC1`, which inhibition is on record?
A: 65.8% (inactive)

Q: With `Cc1ccc(C)c(S(=O)(=O)N2CCN(c3ncnc4sccc34)CC2)c1` as the compound, how does the inhibition read?
A: 28.6% (active)

Q: With `CC1CC(=NNC(=O)C2COc3ccccc3O2)CC(C)(C)C1` (stereo not drawn) as the compound, how does the inhibition read?
A: 5.91% (inactive)

Q: How did the inhibition turn out when `O=C(NCc1ccco1)C1CCCN(S(=O)(=O)c2cnc[nH]2)C1` (stereo not drawn) was run?
A: 6.51% (inactive)

Q: Which inhibition does the source give for `CSCCC(NC(=O)c1ccc(=O)n(C)n1)c1nc2ccccc2[nH]1` (stereo not drawn) here?
A: 12.2% (inactive)

Q: With `COc1cc(OC)c(NC(=O)c2ccc(Br)o2)cc1Cl` as the compound, how does the inhibition read?
A: 81.8% (active)

Q: For `CC(C)(C)NS(=O)(=O)NC(=O)C1=C(N2CCCC2)COC1=O`, which inhibition is on record?
A: -2.54% (inactive)

Q: With `Cc1noc(C)c1CSCC(=O)Nc1nc2ccc(Oc3ccccc3)cc2s1` as the compound, how does the inhibition read?
A: 76% (active)

Q: For `O=C(Cc1cccs1)NCc1cccc(C(F)(F)F)c1`, which inhibition is on record?
A: -2.11% (inactive)

Q: For `COc1cc(Cl)ccc1OCc1cc(C(=O)N(C)CCc2c(C)n[nH]c2C)no1`, which inhibition is on record?
A: 71.9% (active)

Q: How did the inhibition turn out when `O=C1c2ccccc2[C@@H]2C[C@@H](O)[C@H](Nc3ccccc3Cl)CCN12` was run?
A: 7.11% (inactive)

Q: `Cc1ccnc(Nc2nc3ccccc3s2)n1` was tested. Which inhibition did it give?
A: 55.2% (active)

Q: Which inhibition does the source give for `CC(C)OCCCNC(=O)c1cc(Sc2ccc(F)cc2)nc2ccccc12` here?
A: 23.4% (inactive)

Q: `CCCCNc1c(-c2ccc(OC)c(Sc3ccc(OC)cc3)c2)nc2ccc(Cl)cn12` was tested. Which inhibition did it give?
A: 13.3% (inactive)

Q: With `Cc1cc(CNC(=O)c2cccc([N+](=O)[O-])c2)c2ccccc2n1` as the compound, how does the inhibition read?
A: 58.6% (inactive)

Q: How did the inhibition turn out when `O=C(CCCNS(=O)(=O)c1cccc2nsnc12)NCCN1CCN(c2ccccc2F)CC1` was run?
A: 26.2% (inactive)

Q: With `CCn1c(Cc2cccs2)nnc1SCC(=O)c1ccc(C)cc1` as the compound, how does the inhibition read?
A: 14.7% (inactive)

Q: Which inhibition does the source give for `O=C(CCNC(=O)c1ccccc1Cl)NN=Cc1ccco1` here?
A: 9.66% (inactive)

Q: Which inhibition does the source give for `C=CC[C@H](CC(=O)NCCO)C(=O)N[C@@H](COC(=O)[C@@H](CC=C)Cc1ccc(F)cc1)Cc1c[nH]c2ccccc12` here?
A: 5.23% (inactive)

Q: For `CC(NS(=O)(=O)c1ccc(OCC(=O)N2CCCC2)cc1)c1ccccc1` (stereo not drawn), which inhibition is on record?
A: 2.37% (inactive)

Q: With `CN(C)/N=C/c1cc(Cl)cc([N+](=O)[O-])c1O` as the compound, how does the inhibition read?
A: 46.4% (inactive)

Q: With `CC(C)(C)OC(=O)C[C@@H]1C/C=C\C[C@@H](CC(=O)N(CCO)Cc2ccccc2)C(=O)N[C@H](Cc2ccccc2)COC1=O` as the compound, how does the inhibition read?
A: 13.4% (inactive)

Q: For `COc1ccc(Cl)cc1NC(=O)COC(=O)c1ccc(Br)o1`, which inhibition is on record?
A: 5.94% (inactive)

Q: With `COc1cccc(C(=O)OCC(=O)c2[nH]c(C)c(C(C)=O)c2C)c1` as the compound, how does the inhibition read?
A: 12.8% (inactive)

Q: `CC(C)C(NC(=O)c1c(F)cccc1F)C(=O)NNC(=O)c1ccccc1` (stereo not drawn) was tested. Which inhibition did it give?
A: 2.8% (inactive)

Q: `CCn1ccnc1CN(C)C(=O)c1cc(COc2ccc(Cl)cc2OC)on1` was tested. Which inhibition did it give?
A: 16.5% (inactive)

Q: How did the inhibition turn out when `Cc1ccc(-n2c(C)cc(C(=O)CSc3nnc4ccccn34)c2C)cc1` was run?
A: 12.3% (inactive)

Q: How did the inhibition turn out when `CCOCCCNc1nc(-c2ccccc2)nc2ccccc12` was run?
A: 13.2% (inactive)

Q: `CCC(=O)N1CCc2cc(S(=O)(=O)CCC(=O)N3CCN(c4ccccc4F)CC3)ccc21` was tested. Which inhibition did it give?
A: 5.14% (inactive)

Q: For `Cc1onc(-c2c(F)cccc2Cl)c1C(=O)OCC(=O)N1C(C)CCCC1C` (stereo not drawn), which inhibition is on record?
A: 17.2% (inactive)

Q: For `COc1ccc(Br)cc1CN(C)CC(=O)Nc1cc(Cl)cc(Cl)c1`, which inhibition is on record?
A: 22.9% (inactive)

Q: For `c1ccc(-c2nc(NCc3ccco3)c3ccccc3n2)cc1`, which inhibition is on record?
A: 81.6% (active)

Q: Which inhibition does the source give for `CCC(=O)N(C)C(c1ccccc1Cl)c1nnnn1-c1c(C)cccc1C` (stereo not drawn) here?
A: 74.2% (active)

Q: How did the inhibition turn out when `COc1ccc(NS(=O)(=O)c2cc(NC(=O)c3ccc(S(=O)(=O)N(C)C)cc3)ccc2N2CCOCC2)cc1` was run?
A: 6.2% (inactive)

Q: Which inhibition does the source give for `COc1ccc(S(=O)(=O)N(C)C[C@@H]2Oc3ccc(NC(=O)Nc4c(C)noc4C)cc3C(=O)N([C@H](C)CO)C[C@@H]2C)cc1` here?
A: 5.98% (inactive)

Q: `CCCCN(C)CCCNC(=O)c1cc(-c2cccs2)nc2ccccc12` was tested. Which inhibition did it give?
A: 13.3% (inactive)

Q: Which inhibition does the source give for `Cc1cc(C)nc(N/N=C/c2ccc([N+](=O)[O-])o2)n1` here?
A: 60.5% (active)

Q: With `CCC(=O)OCCNc1nc(-c2ccccc2)nc2ccccc12` as the compound, how does the inhibition read?
A: 48.8% (active)

Q: How did the inhibition turn out when `c1ccc(-c2cc(-c3ccccc3)[nH]n2)cc1` was run?
A: 10.7% (inactive)

Q: Which inhibition does the source give for `C#CCOCCOCCOCCNc1nc(N2CCN(C(=O)C([C@@H](C)O)n3cc([C@@H](N)CCCCN)nn3)CC2)nc(N2CCN(C(=O)[C@H](CCCCN)n3cc(CN)nn3)CC2)n1` (stereo partly drawn) here?
A: 6.34% (inactive)

Q: How did the inhibition turn out when `COc1ccccc1N1CCN(C(=O)c2cc3c(-c4ccc(Cl)cc4)nn(C)c3s2)CC1` was run?
A: 2.56% (inactive)

Q: How did the inhibition turn out when `O=C(Nc1nccs1)C1CCCN1S(=O)(=O)c1cccc2cccnc12` (stereo not drawn) was run?
A: 47.1% (active)

Q: For `O=C(CCN1C(=O)c2ccccc2C1=O)Nc1ccncc1`, which inhibition is on record?
A: 21.2% (inactive)

Q: For `COCCn1c(C)cc(C(=O)CSc2nc3ccccc3c(=O)n2C(C)COC)c1C` (stereo not drawn), which inhibition is on record?
A: 9.56% (inactive)

Q: For `Cc1ccc(Br)c(NS(=O)(=O)c2cccc(C(=O)N3CCNC(=O)C3)c2)c1`, which inhibition is on record?
A: 3.06% (inactive)

Q: How did the inhibition turn out when `O=C(OCC(=O)N1CCN(c2ccccc2)CC1)c1ccc([N+](=O)[O-])s1` was run?
A: 42.6% (active)

Q: With `C=CC(COCc1ccccc1)N(CC(=O)OC)S(=O)(=O)c1cc(Br)ccc1OC` (stereo not drawn) as the compound, how does the inhibition read?
A: 20.4% (inactive)

Q: With `Cc1ccc(C(=O)Nc2nnc(C3=COCCO3)o2)cc1C` as the compound, how does the inhibition read?
A: 9.95% (inactive)

Q: `Cc1ccc(Nc2nc(CSc3nnnn3-c3ccccc3)cc(=O)[nH]2)cc1` was tested. Which inhibition did it give?
A: 81.8% (active)

Q: With `COc1ccc(CNC(=O)C(NS(=O)(=O)c2cccc3nsnc23)C(C)C)cc1` (stereo not drawn) as the compound, how does the inhibition read?
A: 26.5% (inactive)

Q: With `COc1ccc(N(C)C(=O)CCS(=O)(=O)c2cccc3nsnc23)cc1` as the compound, how does the inhibition read?
A: 128% (active)

Q: For `CC(C)(C)OC(=O)C[C@@H]1C/C=C\C[C@H](CC(=O)N[C@@H](CO)Cc2ccccc2)C(=O)N[C@H](Cc2ccccc2)COC1=O`, which inhibition is on record?
A: 4% (inactive)

Q: With `O=C(COC(=O)COc1cccc(F)c1)NCC1CCCCC1` as the compound, how does the inhibition read?
A: 4.71% (inactive)

Q: Which inhibition does the source give for `COc1ccccc1-c1nnc(NC(=O)c2ccc3ncsc3c2)o1` here?
A: 8.4% (inactive)

Q: With `CCC(CO)Oc1cc(NC(=O)c2cccc3ccccc23)c2ncn(C(C)C)c2c1` (stereo not drawn) as the compound, how does the inhibition read?
A: 12.5% (inactive)

Q: With `CCOc1ccc(/C=C/C(=O)OCC(=O)c2ccccc2OC)cc1OC` as the compound, how does the inhibition read?
A: 62.2% (active)

Q: `COc1ccc(-c2csc(-c3cccs3)n2)cc1OC` was tested. Which inhibition did it give?
A: 11.9% (inactive)

Q: With `Nn1c(SCC(=O)NC2CCCc3ccccc32)nnc1C1CC1` (stereo not drawn) as the compound, how does the inhibition read?
A: 8.92% (inactive)

Q: How did the inhibition turn out when `COc1ccc(C)cc1S(=O)(=O)N1CCN(S(=O)(=O)c2cc(C(=O)O)ccc2C)CC1` was run?
A: 26.6% (inactive)

Q: `O=C(Cc1ccccc1)N1CCN(S(=O)(=O)c2ccc([N+](=O)[O-])cc2)CC1` was tested. Which inhibition did it give?
A: 88.8% (active)

Q: `CC[C@@H]1CCCCc2ccccc2[C@@H](C(=O)C[C@H](O)CC(C)=O)OC1=O` was tested. Which inhibition did it give?
A: 5.92% (inactive)

Q: `Cc1cccc(NC(=O)C2CCN(S(=O)(=O)c3cccc4cccnc34)CC2)c1` was tested. Which inhibition did it give?
A: 7.8% (inactive)

Q: For `Cc1cc(C)c(C#N)c(SCc2[nH]nc3c2C(c2ccccc2)C(C#N)=C(N)O3)n1` (stereo not drawn), which inhibition is on record?
A: 60.2% (active)

Q: `Cc1ccc(S(=O)(=O)Nc2ccc(F)c(S(=O)(=O)N3CCOCC3)c2)cc1` was tested. Which inhibition did it give?
A: 21.7% (inactive)

Q: How did the inhibition turn out when `O=C(NN=Cc1ccc(N2CCOCC2)cc1)c1cc2ccccc2cc1O` was run?
A: 8.04% (inactive)

Q: Which inhibition does the source give for `CCOC(=O)CSc1nc(C)cc2c1C(=O)OC2` here?
A: 5.73% (inactive)

Q: Which inhibition does the source give for `Cc1cccn2c(=O)c3cc(C#N)c(=NC(=O)c4cccnc4)n(CC4CCCO4)c3nc12` (stereo not drawn) here?
A: 123% (active)

Q: Which inhibition does the source give for `CC(OC(=O)c1ccc([N+](=O)[O-])cc1)C(=O)NCC1CCCCC1` (stereo not drawn) here?
A: 18.2% (inactive)

Q: Which inhibition does the source give for `C/C(N)=C(/C#N)C(=O)COC(=O)c1cc(-c2ccccc2)nc2ccc(Br)cc12` here?
A: 8.99% (inactive)

Q: How did the inhibition turn out when `Cc1ccccc1-c1ccc(Nc2ccc(C(=O)N3CCOCC3)cc2)nn1` was run?
A: 20.7% (inactive)

Q: `Cc1cc(C)cc(NC(=O)C(OC(=O)c2ccc(O)cc2)c2ccccc2)c1` (stereo not drawn) was tested. Which inhibition did it give?
A: 9.51% (inactive)

Q: `COc1ccc(NS(=O)(=O)c2cccc3nsnc23)cc1Cl` was tested. Which inhibition did it give?
A: 12.4% (inactive)

Q: `COc1ccc([N+](=O)[O-])cc1NC(=O)CCc1ccccc1` was tested. Which inhibition did it give?
A: 28.9% (inactive)

Q: With `COc1cc(C(=O)OCc2ccc([N+](=O)[O-])cc2)cc(OC)c1OC` as the compound, how does the inhibition read?
A: 14.5% (inactive)

Q: `O=C(CCCOc1ccccc1)NNC(=O)c1ccc(Cl)cc1` was tested. Which inhibition did it give?
A: 2.88% (inactive)

Q: How did the inhibition turn out when `CC(C)c1nnc(NC(=O)C2CCCN2S(=O)(=O)c2ccc(Cl)cc2)s1` (stereo not drawn) was run?
A: 39.3% (inactive)

Q: With `CCCCNS(=O)(=O)CCNCc1ccccc1OC` as the compound, how does the inhibition read?
A: 5.19% (inactive)

Q: For `COc1ccccc1N1CC(C(=O)NCCN2C(=O)S/C(=C\c3cccnc3)C2=O)CC1=O` (stereo not drawn), which inhibition is on record?
A: 29.4% (inactive)

Q: Which inhibition does the source give for `O=C(NN=C1CCC(=NNC(=O)c2cccnc2)CC1)c1cccnc1` here?
A: 1.73% (inactive)

Q: With `Cc1nn(C)cc1/C=N/NC(=O)c1sc2ccccc2c1Cl` as the compound, how does the inhibition read?
A: 72.5% (active)
